Screening data deposited in PubChem by National Center for Advancing Translational Sciences (NCATS).
In the library only some 5.9% were active in any assay of this set; here they are far more common.
GALK inhibitor: galactokinase (human) inhibition; Purified GALK, Kinase-Glo residual ATP luminescence; Potency, µM (highest dose often 57.5 µM), usual class: inhibitors; actives 0.007% (n = 270,000)
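Luminescence from leftover ATP (Ultra-Glo luciferase/luciferin) served as read-out after a 1 h room-temperature reaction of 5 nM GALK with 35 uM ATP and 100 uM galactose.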
VP16 counter: counter-screen for ROR gamma inhibitors: Gal4-VP16 reporter; actives 3.5% (n = 310,000); Potency, µM (highest dose often 53.6 µM), usual class: inhibitors; Drosophila S2 Gal4-VP16 UAS-luciferase, luminescence, 20 h;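 note: Gal4-VP16 expression switched on by copper sulfate through the metallothionein promoter; nearly all actives have a fitted effect of over 50% in size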
Coupling enz: inhibits coupling enzyme system, counter-screen for aldolase hits | coupling enzyme system counterscreen, AmpLite Red fluorescence | activity change, negative = inhibition, % at 58.2 µM, hits read low | actives 0.67% (n = 290,000); in the data active = activity change below about -30%
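Compounds tested against the coupling enzymes alone at 57.5 uM final; readout was AmpLite Red fluorescence (525/598 nm) after 20 min at RT.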
RORgamma inh: ROR gamma (mouse) transcription inhibition. P51450. Drosophila S2 Gal4-RORgamma UAS-luciferase reporter, 20 h. Potency, µM (titrated, usually from 53.6 µM), usual class: inhibitors. actives 5.4% (n = 310,000). AID 2551; note: nearly all actives have a fitted effect of over 60% in size
Target sequence (P51450 whole entry, looked up, the tested form may be a part): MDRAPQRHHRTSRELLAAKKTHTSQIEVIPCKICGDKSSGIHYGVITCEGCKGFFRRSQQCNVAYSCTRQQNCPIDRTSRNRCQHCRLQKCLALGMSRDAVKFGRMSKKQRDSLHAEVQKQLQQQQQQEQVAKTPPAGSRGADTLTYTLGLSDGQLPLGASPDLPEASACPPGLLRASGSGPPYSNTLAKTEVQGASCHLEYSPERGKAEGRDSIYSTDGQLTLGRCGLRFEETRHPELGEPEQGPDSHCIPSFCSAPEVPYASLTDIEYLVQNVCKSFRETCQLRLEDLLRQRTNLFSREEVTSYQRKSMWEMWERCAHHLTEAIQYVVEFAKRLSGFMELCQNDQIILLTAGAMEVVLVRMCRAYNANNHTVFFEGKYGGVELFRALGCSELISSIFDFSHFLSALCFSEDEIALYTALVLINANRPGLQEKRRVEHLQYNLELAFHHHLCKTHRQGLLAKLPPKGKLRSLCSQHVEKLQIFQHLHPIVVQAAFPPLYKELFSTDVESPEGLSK
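A Gal4/UAS one-hybrid system in insect cells: metallothionein-promoter Gal4–ROR gamma fusion plus Photinus luciferase reporter. Copper sulfate 700 uM final, 20 hr ambient incubation, luminescent detection after 10 min with reagent.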
TrxR1 inh: blocks rat thioredoxin reductase 1 | O89049 | recombinant rTrxR1, NADPH fluorescence consumption, selenite substrate | Potency, µM (highest dose often 114 µM), hits mostly inhibitors | actives 1% (n = 390,000); note: nearly all actives have a fitted effect of over 65% in size
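Rat TrxR1 (90 nM in the dispensed reagent) was pre-reduced with 400 uM NADPH for 5 min at room temperature, then incubated with compound for 15 min. After 400 uM selenite was added, NADPH fluorescence (Ex 340/Em 450 nm) was followed for 8 min.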
TrxR1 substrate: is turned over as a substrate by rat TrxR1; purified TrxR1 substrate turnover, NADPH consumption readout; actives 0.01% (n = 390,000); Potency, µM (top dose mostly 114 µM); note: nearly all actives have a fitted effect of over 50% in size
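Rat TrxR1, dispensed at 90 nM, was prereduced with 400 uM NADPH (final) for 5 min at ~22 deg C, then incubated with compound 15 min before 400 uM selenite. A first-read NADPH fluorescence drop versus no-compound background flagged substrates.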
Of the large screens only hits and unclear results are named; the others gave an inactive call. Unless noted, calls come from the whole dose curve; as a rule, active = well fitted curve in the direction sought with a large enough effect; inconclusive = small, poorly fitted or top-dose-only effect, or another doubt; inactive = no such curve, though single readings can be large; an effect the other way counts as inactive or inconclusive.

COc1ccc(NC(=O)O/N=C/c2c(C)nn(C(C)(C)C)c2C)cc1	VP16 counter 11.2µM, RORgamma inh 2.51µM
CCn1c(/C=C/c2ccccc2)nc2ccccc21	VP16 counter inconclusive, RORgamma inh 15.8µM
CN=CC1=C(O)c2ccccc2C1=O	none
CCC1(C)Cc2ccccc2-c2nc(NN)[nH]c(=O)c21 (stereo not given)	VP16 counter inconclusive, RORgamma inh 15.8µM
COc1ccc(C2/C=C\CN(C(=O)C3CC3)C(Cc3ccccc3)C(=O)N2Cc2ccc(F)cc2)cc1 (stereo not given)	VP16 counter inconclusive, RORgamma inh 10µM (no result: GALK inhibitor)
CCOc1ccc(-c2cc(CCCC(=O)Nc3cc(OC)ccc3OC)no2)cc1	VP16 counter inconclusive, RORgamma inh inconclusive
Cc1cc(C)n(C(C[N+](=O)[O-])c2ccc(Cl)cc2)n1 (stereo not given)	TrxR1 inh 5.6µM
Cc1ccc(CN2CCN(Cc3cccc(OCCO)c3)CC2CCO)o1 (stereo not given)	none
COC(=O)c1cc2ccccc2oc1=O	none
CCN1c2ccccc2-c2nc3ccccc3n2C1c1ccco1 (stereo not given)	VP16 counter inconclusive, RORgamma inh 16µM, TrxR1 inh inconclusive
CC(C)C(=O)NC(c1ccco1)c1ccc2cccnc2c1O (stereo not given)	VP16 counter 5.01µM, RORgamma inh 2.82µM
CN1/C(=C\C=N\NC(=O)c2cccnc2)C(C)(C)c2ccccc21	VP16 counter 0.891µM, RORgamma inh 0.501µM
CCNC(=S)N/N=C/c1cc(Br)cc(Br)c1OC	VP16 counter 2.5µM, RORgamma inh 1.1µM
CCOc1cc(C=O)ccc1OCCCN1C(=O)NC(C)(C)C1=O	none
COCCNC(=O)C1CC(=O)N(c2ccc(F)c(Cl)c2)C1 (stereo not given)	none (no result: GALK inhibitor, VP16 counter, Coupling enz, RORgamma inh)
CN(C)c1ccc(C=c2c3ccccc3n3c2c2ccccc2[n+]3C)cc1	TrxR1 inh 31.6µM (no result: GALK inhibitor, VP16 counter, Coupling enz, RORgamma inh)
O=S(=O)(c1ccc(-c2cn3ccccc3n2)cc1)N1CCOCC1	RORgamma inh inconclusive, TrxR1 inh inconclusive
COc1ccc(CCNC(=S)Nc2ccc(OC)cc2)cc1	VP16 counter 10µM, RORgamma inh 3.55µM
Cc1ccc(OCC(=O)Nc2ccncc2)c(C)c1	VP16 counter 16µM
CCCCOc1ccc(C(=O)CCN2CCCCC2)cc1	VP16 counter 14µM, RORgamma inh inconclusive, TrxR1 inh 3.2µM
CCC(=O)Nc1ccc(Br)c(Cl)c1	none
O=c1oc2ccc(C#CC3(O)CCCCC3)cc2cc1-n1cc(C2(O)CCCCC2)nn1	none (no result: GALK inhibitor, VP16 counter, Coupling enz, RORgamma inh)
Cc1ccc(-n2c(C)cc(C(=O)CSc3nnnn3C)c2C)cc1	VP16 counter 13µM, RORgamma inh inconclusive
CCn1c(SCc2ccccc2C)nc(=O)c2c(C(=O)OC)cc(C3CC3)nc21	none (no result: GALK inhibitor, VP16 counter, Coupling enz, RORgamma inh)
Cc1cccc(C)c1N1CCN(C(=O)Cn2cncn2)CC1	none
COc1ccc(Br)cc1/C=N/NC(=O)CNC(=O)C1COc2ccccc2O1 (stereo not given)	Coupling enz -41
COc1cccc(C(=O)Oc2c(Br)cc(Br)cc2/C=N/NC(=O)c2cc(C)[nH]n2)c1	VP16 counter 22µM
N#Cc1c([N+](=O)[O-])cc([N+](=O)[O-])cc1S(=O)(=O)Cc1ccccc1	TrxR1 inh 0.71µM, TrxR1 substrate inconclusive (no result: GALK inhibitor, VP16 counter, Coupling enz, RORgamma inh)
CCC1=C2CC[C@H]3C(=O)N(CC(=O)OC)C(=O)[C@H]3[C@H]2[C@@]2(Cc3ccccc3)C(=NCCc3c[nH]c4ccccc34)OC(=O)N2C1=O	none (no result: GALK inhibitor, TrxR1 inh, TrxR1 substrate)
O=C(Nc1ccc(NC(=S)NC(=O)c2ccco2)cc1)c1ccccc1	RORgamma inh inconclusive
Cc1cccc(C)c1NC(=O)CCS(=O)(=O)c1ccc2c(c1)CC(C)N2C(=O)C1CC1 (stereo not given)	TrxR1 inh inconclusive (no result: GALK inhibitor, VP16 counter, Coupling enz, RORgamma inh)
O=C(O)CCC(=O)N1N=C(c2ccc(Br)cc2)CC1c1ccc(Br)cc1 (stereo not given)	none
Cc1ccccc1-c1noc(CCC(=O)NCCc2ccccc2)n1	none
COc1ccc(N2CCN(CCNC(=O)c3ccc4c(c3)[nH]c(=S)n3c5ccccc5nc43)CC2)cc1	VP16 counter 3.55µM, RORgamma inh 6.31µM
CCC1(C)CN=C(c2ccccc2)NC1 (stereo not given)	none (no result: GALK inhibitor, VP16 counter, Coupling enz, RORgamma inh)
Cc1csc(NC(=O)C(NS(=O)(=O)c2ccc(Br)s2)c2ccccc2)n1 (stereo not given)	VP16 counter inconclusive, RORgamma inh 13µM
O=C(O)CCCn1cc(NC(=O)c2cccc(F)c2)cn1	none
CCc1nnc(SCC(=O)N2CCc3ccccc32)n1CC	none (no result: Coupling enz)
COc1ccc(N2CCN(Cc3nc4c(c(=O)[nH]c(=O)n4C)n3CC(C)C)CC2)cc1	none (no result: GALK inhibitor, VP16 counter, Coupling enz, RORgamma inh)
CCN(c1ccc(C)cc1)S(=O)(=O)c1nnc(NC(=O)c2ccco2)s1	TrxR1 inh 56µM
OC[C@@H]1[C@@H](c2ccc(F)cc2)C(c2cccc(Cl)c2)=NN1c1ccccc1	VP16 counter inconclusive (no result: GALK inhibitor)
NC(=O)C1(N2CCCCC2)CCN(S(=O)(=O)c2ccc(Cl)s2)CC1	none (no result: Coupling enz)
O=C(CCN1CCCCC1)c1cccc(Cl)c1	TrxR1 inh 0.35µM (no result: GALK inhibitor, VP16 counter, Coupling enz, RORgamma inh)
Cc1cccc(N=c2oc3cc(O)ccc3cc2C(N)=O)c1	VP16 counter 14µM, RORgamma inh 11µM
CC(=O)Nc1ccc(Nc2cc(C)nc3c(-c4ccccc4)cnn23)cc1	VP16 counter 7.9µM, RORgamma inh 13µM
COc1cccc(COc2cc3ccccc3nc2C)c1	VP16 counter 5µM
CCCn1c(=O)c2[nH]cnc2n(-c2ccccc2C)c1=O	none
O=C(O)c1cc(C2CC2)nc2ccccc12	none (no result: GALK inhibitor)
CCOC(=O)c1[nH]c(C)c(CCC(=O)NCc2ccc(OC(C)C)cc2)c1C	none (no result: GALK inhibitor, VP16 counter, Coupling enz, RORgamma inh)
COc1ccc(NC(=O)c2nc[nH]c2C(=O)N(C)Cc2ccccc2)cc1	VP16 counter inconclusive, RORgamma inh 7.1µM
C/C(=N\NC(=O)Cc1ccccc1)c1cccs1	none
COCC(C)n1c(-c2ccc3c(c2)NC(=O)CO3)csc1=Nc1ccc(OC(F)F)cc1 (stereo not given)	VP16 counter inconclusive, RORgamma inh inconclusive
COc1ccc(C2CC(=O)N(Cc3ccc(F)cc3)c3ccccc3S2)cc1OC (stereo not given)	none (no result: GALK inhibitor, VP16 counter, Coupling enz, RORgamma inh)
COc1cc2c(cc1OC)CN(C(=O)/C=C/c1ccc([N+](=O)[O-])cc1)CC2	none
O=c1c2c3n(c(=S)nc2[nH]n1-c1ccccc1)CCCCC3	VP16 counter inconclusive, RORgamma inh 13µM
CCCn1c2ccc(C)cc2c2n[nH]c(=S)nc21	VP16 counter 3.55µM, RORgamma inh 1.78µM
COC(=O)c1ccc(-c2noc(CN(Cc3nccn3C)C(C)C)n2)cc1	RORgamma inh 10µM
C/C(=N\NC(=O)c1cccc(S(=O)(=O)N2CCCC2)c1)c1cccs1	VP16 counter inconclusive, RORgamma inh 13µM
CCN(CC)S(=O)(=O)c1cccc(C(=O)N/N=C/c2cc(OC)c(O)c(OC)c2)c1	none
Cc1ccc(CN2CCCn3nc(C(=O)NCCc4ccccc4C)cc3C2=O)cc1	none (no result: GALK inhibitor, VP16 counter, Coupling enz, RORgamma inh)
COc1ccc(OC)c2[nH]c(=O)c(CCNC(=O)COc3ccccc3)cc12	none
COC(=O)NCC12CC3CC(C1)CC(CNC(=O)OC)(C3)C2	TrxR1 inh 35µM
COc1ccc(/C=N/n2c(-c3cccs3)n[nH]c2=S)cc1	VP16 counter inconclusive, RORgamma inh 2.8µM
CSC(=N)N	none (no result: GALK inhibitor)
